# Compound activity (PubChem)
# hgDAF12 agonist – activates the H. glycines DAF-12 receptor ligand-binding domain | HEK293 GAL4-hgDAF12 UAS-luciferase reporter, agonist luminescence; normalized to butyrate control | activation, % at 6.8 µM | 370,000 tested, 1.8% active | AID 687014;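 active means activation above a cutoff set at the mean of all screened compounds plus 3 SD, cut at about 10% in these data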;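 further: 0% = DMSO wells and 100% = sodium butyrate wells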
# hcDAF12 agonist – H. contortus DAF-12 activation, primary screen | HEK293 hcDAF-12 lit1-tk-luc reporter, luminescence; 0% DMSO, 100% Δ7-dafachronic acid | activation, % at 6.8 µM | 370,000 tested, 1.4% active;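 active means activation above the mean of all tested compounds plus 3 SD, cut at about 5.5% in these data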;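 further: 100% = response to 3 µM Δ7-dafachronic acid high control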
# DAX1 inh-1 – blocks DAX1 repression of SF-1 activated StAR promoter; HEK293T StAR-luciferase reporter, SF-1/DAX-1 repression relief; inhibition, % at 6.8 µM; 370,000 tested, 1.1% active; AID 652010;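 active means inhibition above the mean over all tested compounds plus 3 SD, cut at about 3.6% in these data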;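 further: 0% = DAX-1 cells with DMSO and 100% = cells lacking DAX-1 with DMSO; higher inhibition means more luminescence from relief of DAX-1 repression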
# ssDAF-12 act – activates DAF-12 receptor from parasite S. stercoralis; HEK293 ssDAF-12/GRIP1 lit1-tk-luc reporter, luminescence; % of 3 µM dafachronic acid response; activation, % at 6.8 µM; 370,000 tested, 1% active; AID 652126;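 active means activation above the mean over all tested compounds plus 3 SD, cut at about 0.9% in these data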;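 further: 0% = DMSO-only wells and 100% = 3 µM delta7-dafachronic acid wells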
# DAX1 inh-2 – inhibits human nuclear receptor DAX1; inhibition, % at 6.75 µM; P51843; AID 504766; HEK293 Gal4-DAX1 luciferase reporter, luminescence; 340,000 tested, 0.99% active;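 active means inhibition above the mean over all tested compounds plus 3 SD, cut at about 4.2% in these data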;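 further: 0% = DAX1-transfected cells with DMSO and 100% = empty-vector control cells with DMSO; inhibition shows as a rise in luminescence from relieved DAX1 repression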
# Target sequence (P51843 207-470 limits assumed): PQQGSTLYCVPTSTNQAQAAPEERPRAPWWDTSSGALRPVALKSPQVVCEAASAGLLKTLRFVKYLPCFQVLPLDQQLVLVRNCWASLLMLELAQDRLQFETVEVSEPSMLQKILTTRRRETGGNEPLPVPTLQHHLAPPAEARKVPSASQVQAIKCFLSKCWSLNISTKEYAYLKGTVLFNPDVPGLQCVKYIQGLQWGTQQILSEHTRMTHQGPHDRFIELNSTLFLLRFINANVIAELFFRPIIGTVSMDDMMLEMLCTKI
# LXR ag – counter-screen for hcDAF-12 agonists: agonists of human LXR-beta; AID 743027; activation, % at 6.8 µM; HEK293 Gal4-LXR tk-luc reporter, luminescence, 24 h; normalized: DMSO 0%, positive control 100%; shares compounds with hcDAF12 agonist; 3,400 tested, under 10 active;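 active means mean percent activation of the reporter above a cutoff set as the average over tested compounds plus their standard deviation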
# hcDAF12 conf – hcDAF-12 agonism, confirmation assay; shares compounds with hcDAF12 agonist; HEK293 hcDAF-12 lit1-tk-luc reporter, luminescence; % of Δ7-dafachronic acid response; activation, % at 6.8 µM; 3,400 tested, 61% active; AID 743032;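 active means mean activation across triplicate tests above the threshold derived from the earlier primary screen, cut at about 5.5% in these data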;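 further: 0% = DMSO only wells and 100% = 3 µM Δ7-dafachronic acid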
# Active calls of the source: *; · = not tested or not shown. Sampled rows, rich in hits. Any-hit rate of the full collection: about 4.1%.
SMILES,hgDAF12 agonist,hcDAF12 agonist,DAX1 inh-1,ssDAF-12 act,DAX1 inh-2,LXR ag,hcDAF12 conf
Cc1cccc(-n2ncc3c(NCCCO)ncnc32)c1,12*,6.6*,4,0,1,1,3
COc1ccc(/C=C2\COc3ccccc3C2=O)c(OC)c1,7,1,1,0,3,·,·
COc1cccc(-c2ccc(NC(=O)C3CCCN(Cc4cc(C)[nH]n4)C3)cc2)c1 (stereo unspecified),3,7.0*,0,-1,0,0,0
Clc1ccc(-c2nc3c4ccccc4ccn3c2Cc2ccsc2)cc1,8,8.8*,2,0,·,0,5.8*
O=C(Nc1cccc(F)c1)c1ccc(-c2ccccc2C(F)(F)F)o1,0,-1,0,-2,·,·,·
CN(CC#Cc1ccccc1)C(N)=NC(=O)/C=C/c1ccccc1,-3,-2,0,-2,·,·,·
CSCCC(NC(=O)c1ccc(Cl)cc1)C(=O)OCC(=O)Nc1cc(Cl)ccc1C#N (stereo unspecified),1,7.5*,0,0,0,0,3
O=C1C2C3C=CC(C3)C2C(=O)N1c1ccccc1OS(=O)(=O)c1ccccc1 (stereo unspecified),-2,-2,0,-1,-1,·,·
CCOC(=O)c1c(C)oc2c1c1c(c3ccccc32)OCN(Cc2ccccn2)C1,6,6.8*,2,1.2*,4,1,8.5*
COc1ccc2nc(C)cc(Nc3ccc(N4CCN(C)CC4)cc3)c2c1,5,13*,0,0.9*,-1,1,12*
CC(=O)N1CCCN(C(=O)Cn2cnc3ccccc3c2=O)CC1,-2,-1,-1,-1,·,·,·
CC(C)(C)c1ccc(C(=O)NC(=S)NNC(=O)c2cccs2)cc1,9,21*,3,1,0,0,1
CC1ON=C(c2ccccn2)N(Cc2ccc(S(C)(=O)=O)cc2)C1=O (stereo unspecified),2,10*,0,-2,·,0,0
O=C(NC1CCc2ccccc21)c1cc(-c2ccc(Cl)cc2)nc2ccccc12 (stereo unspecified),2,1,0,-1,·,·,·
O=C(Nc1cccc(Cl)c1)Nc1cccc(C(=O)O)c1,10,1,1,1,·,·,·
COC(=O)[C@]12C[C@H](CC(=O)N3CCCC3)C(=O)N(CCc3ccc(OC)c(OC)c3)C1=C[C@H](C(C)C)O[C@@H]2C1CC1,-3,-1,-1,-1,·,·,·
O=C(O)c1ccc2c(=O)n3c(nc2c1)/C(=C/c1ccc(C(F)(F)F)cc1)CC3,1,7.0*,0,-1,-1,0,1
CCN(CC)C(=O)Cn1cc(S(=O)(=O)CC(=O)NCCc2ccccc2)c2ccccc21,0,7.6*,-1,-1,-1,0,1
Oc1ccccc1-c1nc(N2CCN(Cc3ccccc3)CC2)c2ccccc2n1,6,8.5*,0,0,-1,0,4
CC1(c2nnnn2Cc2ccccc2)CCCC(=O)N1Cc1cccs1 (stereo unspecified),1,1,-1,-1,·,·,·
O=C(O)c1cc(-c2c[nH]c3ccccc23)nc2ccc3ccccc3c12,4,9.1*,0,0,0,0,5.8*
O=C(O)CC/C(=C\c1cc([N+](=O)[O-])ccc1Cl)c1nc2ccccc2s1,4,8.8*,0,0,-1,0,7.9*
Cc1ccc(S(=O)(=O)N2c3ccccc3C[C@H]2CCC(=O)c2ccccc2)cc1,1,2,·,0,·,·,·
O=C(Nc1nnc(-c2ccccc2)s1)c1ccc(F)cc1,3,6.7*,0,-1,0,0,2
O=c1[nH]c2ccccc2nc1/C=C(\O)c1cccs1,10*,7.8*,2,0,2,1,13*
SMILES,hgDAF12 agonist,hcDAF12 agonist,DAX1 inh-1,ssDAF-12 act,DAX1 inh-2,LXR ag,hcDAF12 conf
Cc1onc(-c2ccccc2)c1C(=O)Nc1ccc(N2CCOCC2)cc1,-2,-1,0,-1,1,·,·
CCN1c2ccccc2NC2C1C(C(C)=O)C(=O)N2c1ccc(Cl)cc1 (stereo unspecified),-3,8.8*,0,0,0,0,0
N#CCSc1nnc2sc3ccccc3n12,-1,0,0,-1,1,·,·
C/C(=N\Nc1nc2ccccc2s1)c1cccs1,12*,18*,3,1.4*,1,2,23*
O=C1c2ccccc2S(=O)(=O)c2cc(N3CCN(c4ccccc4)CC3)ccc21,2,-1,1,-1,·,·,·
CN1C2=N[C@@H](c3cccc(C(F)(F)F)c3)CC(=O)N2/C(=C\c2ccccc2)[C@H]1c1ccccc1,2,-1,·,-1,·,·,·
CCCc1cc2c(=O)c(-c3nc4ccccc4s3)c(COCC(=O)O)oc2cc1O,9,6.8*,1,0.9*,1,0,7.7*
O=C(CSc1nc2ccccc2o1)Nc1nc2ccc(Br)cc2s1,0,0,0,-2,1,·,·
CNC(=O)NC(=O)C(OC(=O)CCNS(=O)(=O)c1ccccc1)c1ccccc1 (stereo unspecified),1,7.2*,0,0,1,0,1
CCOc1ccc(-n2c(SCC(=O)Nc3cccc4ccccc34)nnc2-c2ccco2)cc1,-1,-1,-3,-2,·,·,·
COc1cc(/C=N/Nc2ccccn2)ccc1O,12*,7.3*,2,0,4.3*,1,7.6*
CN1C(=O)c2cc(NC(=O)Nc3ccccc3)ccc2OC[C@H]2O[C@@H](CC(=O)NCc3ccc(-c4ccccc4)cc3)CC[C@@H]21,0,-2,0,-1,·,·,·
O=C1C(=Cc2ccco2)C(=O)c2ccccc21,10,7.3*,1,0,1,0,2
O=C(Cc1ccccc1)NC1CCCCN(Cc2cccc(Cl)c2)C1=O (stereo unspecified),3,-2,1,-2,·,·,·
CC1=NN(c2ccc(C)cc2)C(=O)/C1=C\c1ccc(Br)s1,0,9.5*,0,0,0,0,5
CC1CCN(c2ccc(C(=O)O)cc2NS(=O)(=O)c2cccc3cccnc23)CC1,0,0,0,-1,·,·,·
C/C(=N\NC(=O)c1cc(C)oc1C)c1ccc2ccccc2c1,11*,7.2*,0,-2,4.4*,0,-1
CC(Cc1cccs1)NC(=O)c1cccs1 (stereo unspecified),5,4,2,-2,1,·,·
CNC(=O)COC(=O)/C=C/c1c(C)nn(-c2ccccc2)c1C,1,8.4*,0,0,1,0,1
Cc1cnc(C(=O)OCC(=O)Nc2cc(Cl)ccc2C#N)cn1,3,6.6*,-1,0,1,0,4
